Assay results: PubChem BioAssay (NCATS)
Records with an inconclusive call do not appear. Entries that show only a call come without a potency. Calls of active or inactive are those of the source. The call rests on the fitted dose curve; in most records, active means well fitted cell-killing curve with a large enough effect; inconclusive means small, poorly fitted or top-dose-only effect; inactive means flat fitted curve, though single readings scatter.

Experiment: Cell Viability - LYMP2-012 (AID 982);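 further: cellular ATP by luciferase luminescence where a drop means cytotoxicity; cells exposed to compound for one day before reading; nearly all actives have a fitted effect of over 55% in size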
Conditions: LYMP2-012 lymphoblastoid cell viability qHTS; series mostly up to 92.2 µM
Description: NIH Chemical Genomics Center [NCGC]
NIH Molecular Libraries Screening Centers Network [MLSCN]
National Institutes of Environmental Health Sciences [NIEHS]
National Toxicology Program [NTP]
We have developed a 1536-well cell-based assay for quantitative high throughput screening (qHTS) against a number of cell lines to determine in vitro cytotoxicity of small molecules. This particular assay uses a human lymphoblastoid cell line (LYMP2-012) purchased from Coriell Institute for Medical Research.
NCGC Assay Protocol Summary:
The CellTiter-Glo luminescent cell viability assay (Promega) is a homogeneous method to measure the number of viable cells in culture. The end point readout of this assay is based on quantitation of intracellular ATP, an indicator of metabolic activity, using the luciferase reaction. Luciferase catalyzes the oxidation of beetle Luciferin to oxyluciferin and light in the presence of ATP. The luminescent signal is proportional to amount of ATP present.
Using the CellTiter-Glo luminescent cell viability assay, the amount of cellular ATP was measured in the lymphoblastoid cell line with complete culture medium following compound treatment for 24 hours. The assay was performed in opaque white Kalypsys 1536-well plates. In the screen, tetraoctylammonium bromide was used as positive control. Library compounds were measured for their ability to cause acute toxicity in the cell line, as reflected by a decrease in intracellular ATP levels, in a concentration-dependent manner. […] AC50 values were determined from concentration-response data modeled with the standard Hill equation.
qHTS protocol for CellTiter Glo lymphoblastoid cellular assay
[Step] [Parameter] [Value] [Description]
1. Reagent; 5 uL; 2500 lymphoblastoid cells/well
2. Time; 5 hr; 37 C incubation
4. Controls; 23 nL; Tetraoctylammonium bromide 6.4pM to 92 uM
5. Time; 24 hr; 37 C incubation
6. Reagent; 5 uL; CellTiter Glo reagent
7. Time; 30 min; Room Temperature
8. Detection; Luminescence; Viewlux plate reader
Keywords: cell viability, cytotoxicity, lymphoblastoid cell line, luminescence, NTPHTS, NTPHTS_NCGC, NIEHS, DSSTox, MLSMR, MLSCN, NIH Roadmap, qHTS, NCGC
Potency means the concentration at half of the fitted maximal effect.

| SMILES | Potency |
| --- | --- |
| CCC(C)Nc1ccc(NC(C)CC)cc1 (configuration not stated) | 3.98 µM (active) |
| O=Cc1ccc(Cl)c(Cl)c1 | inactive |
| CC(=O)Nc1ccc(C(=O)CCl)cc1 | 5.01 µM (active) |
| O=C=Nc1ccc(Cc2ccc(N=C=O)cc2)cc1 | inactive |
| Cc1cc(Nc2ccc(O)cc2)ccc1N | 39.8 µM (active) |
| C=C(C)c1ccccc1 | inactive |
| Cc1cccc(O)c1C | inactive |
| c1ccc2c(c1)ccc1cc3c(ccc4ccccc43)cc12 | inactive |
| Oc1ccc2cc(SSc3ccc4cc(O)ccc4c3)ccc2c1 | 50.1 µM (active) |
| CN(C)c1ccc(C2(c3ccc(N(C)C)cc3)OC(=O)c3cc(N(C)C)ccc32)cc1 | inactive |
| O=C(/C=C/c1ccc(O)c(O)c1)OC1C[C@](O)(C(=O)O)C[C@@H](O)[C@H]1O (some centres not stated) | inactive |
| O=C(OCC(COC(=O)c1ccccc1)(COC(=O)c1ccccc1)COC(=O)c1ccccc1)c1ccccc1 | inactive |
| O=C1OC(O)C(C(Cl)Cl)=C1Cl (configuration not stated) | 20 µM (active) |
| CCCCCC/C(C=O)=C\c1ccccc1 | inactive |
| CNc1ccc(O)cc1 | 3.98 µM (active) |
| O=[N+]([O-])c1cc([N+](=O)[O-])c2ccc(S(=O)(=O)O)cc2c1O | inactive |
| Cc1cc(O)c(C(C)(C)C)cc1Sc1cc(C(C)(C)C)c(O)cc1C | 39.8 µM (active) |
| CN1[C@H]2CC(OC(=O)[C@H](CO)c3ccccc3)C[C@H]1[C@H]1O[C@H]12 (some centres not stated) | inactive |
| C=CC(=O)OCCOCCOC(=O)C=C | 12.6 µM (active) |
| c1ccc2c(c1)-c1cccc3c1c-2cc1ccccc13 | inactive |
| CCCCCCCC[N+](CCCCCCCC)(CCCCCCCC)CCCCCCCC | 3.98 µM (active) |
| Nc1ccc2cc3ccccc3cc2c1 | inactive |
